# Calls of active or inactive are those of the source. The calls were made as follows: active = hit-call score of the fitted dose curve at least 0.9, where 1 is the maximum; inactive = score below 0.9.
# Assays:
# [1] = ATG_GLI_CIS: Attagene CIS-FACTORIAL HepG2 Assay for human Zinc Finger Protein GLI1 (AID 2282945); details: HepG2, Attagene cis-factorial reporter mRNA, GLI element; actives raise or lower the signal
# In short: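 Bidirectional curve fits relative to DMSO, using reporter mRNA levels from RT-PCR plus capillary electrophoresis. Cells were HepG2 transiently carrying cis-regulated reporter constructs, harvested 24 h after dosing.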
# [2] = ATG_ISRE_CIS: Attagene CIS-FACTORIAL HepG2 Assay for human Interferon Regulatory Factor 1 (IRF1) binding to an Interferon-Stimulated Response Element (ISRE) (AID 2282948); details: HepG2 ISRE cis-reporter (Attagene), mRNA transcription readout; actives raise or lower the signal
# In short: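 Transfected HepG2 (multiple reporter transcription units, cis elements) dosed 24 h. RNA → oligo(dT) RT → PCR → 6-FAM primer extension → HpaI → CE. DMSO = negative control/baseline.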
# [3] = ATG_M_32_CIS: Attagene CIS-FACTORIAL HepG2 Assay for M32 Transcription Factor (Internal Marker) (AID 2282949); details: HepG2 Attagene cis-factorial M32 reporter, mRNA; actives raise or lower the signal;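 also: background control marker of the multiplexed CIS panel rather than a real target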
# In short: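 Internal background marker read-out: RT-PCR/capillary electrophoresis fluorescence of reporter transcripts from transiently transfected HepG2 cells after 24 h chemical exposure. Activity fitted bidirectionally relative to DMSO negative control.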
# [4] = ATG_M_06_CIS: Attagene CIS-FACTORIAL HepG2 Assay for M06 Transcription Factor (Internal Marker) (AID 2282950); details: HepG2 Attagene CIS-FACTORIAL M06 internal marker reporter; actives raise or lower the signal
# In short: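 Serves as a background control readout. Transfected HepG2 exposed to compounds for 24 h, then reporter transcripts quantified by fluorescent RT-PCR and capillary electrophoresis. Both directions fitted against DMSO baseline.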
# [5] = biological target: Hypoxia-inducible factor 1-alpha (Homo sapiens) (UniProt Q16665); assay: ATG_HIF1a_CIS: Attagene CIS-FACTORIAL HepG2 Assay for human Hypoxia Inducible Factor 1 (HIF1A) (AID 2282951); details: HepG2 Attagene cis-factorial HIF1a reporter transcription; actives raise or lower the signal
# In short: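 HepG2 cells transiently transfected with multiplexed cis-promoter reporter units; reporter mRNA read 24 h after dosing by RT-PCR, 6-FAM primer-extension labelling, HpaI digestion and capillary electrophoresis. Bidirectional fit versus DMSO baseline.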
# [6] = biological target: Heat shock factor protein 1 (Homo sapiens) (UniProt Q00613); assay: ATG_HSE_CIS: Attagene CIS-FACTORIAL HepG2 Assay for human Heat Shock Transcription Factor 1 (HSE) (AID 2282953); details: HepG2 HSE cis-reporter, Attagene RNA transcription; actives raise or lower the signal
# In short: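 Endogenous transcription factor activity in transiently transfected HepG2, read as reporter mRNA by RT-PCR with fluorescent capillary electrophoresis after 24 h. Gain or loss of signal fitted versus DMSO baseline.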
# [7] = ATG_MRE_CIS: Attagene CIS-FACTORIAL HepG2 Assay for human Metal Responsive Element (MRE) (AID 2282954); details: HepG2 MRE cis-reporter transcription, Attagene multiplex; actives raise or lower the signal
# In short: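 After a 24 h chemical exposure, transiently transfected HepG2 cells yield RNA whose reporter sequences are amplified, FAM-labelled and sized by capillary electrophoresis. Curves are fitted bidirectionally relative to DMSO.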
# [8] = ATG_GRE_CIS: Attagene CIS-FACTORIAL HepG2 Assay for human Glucocorticoid Response Elements (GRE) (AID 2282947); details: HepG2 GRE cis-reporter, Attagene multiplex mRNA; actives raise or lower the signal
# In short: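 Assay uses human hepatoma HepG2 cells transfected with cis-promoter reporter units, exposed 24 h. mRNA from reporters detected by RT-PCR plus capillary electrophoresis; DMSO serves as negative control and baseline.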
# [9] = biological target: Hepatocyte nuclear factor 6 (Homo sapiens) (UniProt Q9UBC0); assay: ATG_HNF6_CIS: Attagene CIS-FACTORIAL HepG2 Assay for human Hepatocyte Nuclear Factor 6 (HNF6) (AID 2282952); details: HepG2 Attagene cis-factorial HNF6 reporter transcription; actives raise or lower the signal
# In short: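 HepG2, transient MRTU transfection (cis promoters); 24 h chemical exposure; total RNA → oligo(dT) RT → PCR → 6-FAM labelling → HpaI cut → CE; bidirectional fit vs DMSO.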
# Hepatocyte nuclear factor 6 (Homo sapiens), sequence (Q9UBC0 whole entry, looked up): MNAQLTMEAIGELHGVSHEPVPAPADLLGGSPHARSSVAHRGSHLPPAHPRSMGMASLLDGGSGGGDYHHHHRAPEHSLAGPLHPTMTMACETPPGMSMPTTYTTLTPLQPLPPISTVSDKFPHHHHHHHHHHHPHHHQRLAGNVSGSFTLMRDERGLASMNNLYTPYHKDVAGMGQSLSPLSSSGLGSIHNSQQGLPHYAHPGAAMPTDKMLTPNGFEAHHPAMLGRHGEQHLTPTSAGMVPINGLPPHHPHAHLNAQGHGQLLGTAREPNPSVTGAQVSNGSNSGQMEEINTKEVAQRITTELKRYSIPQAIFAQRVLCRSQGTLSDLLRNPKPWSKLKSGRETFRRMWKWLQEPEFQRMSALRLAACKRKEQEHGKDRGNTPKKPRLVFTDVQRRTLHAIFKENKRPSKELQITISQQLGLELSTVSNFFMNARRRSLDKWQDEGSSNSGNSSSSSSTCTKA
# Heat shock factor protein 1 (Homo sapiens), sequence (Q00613 whole entry, looked up): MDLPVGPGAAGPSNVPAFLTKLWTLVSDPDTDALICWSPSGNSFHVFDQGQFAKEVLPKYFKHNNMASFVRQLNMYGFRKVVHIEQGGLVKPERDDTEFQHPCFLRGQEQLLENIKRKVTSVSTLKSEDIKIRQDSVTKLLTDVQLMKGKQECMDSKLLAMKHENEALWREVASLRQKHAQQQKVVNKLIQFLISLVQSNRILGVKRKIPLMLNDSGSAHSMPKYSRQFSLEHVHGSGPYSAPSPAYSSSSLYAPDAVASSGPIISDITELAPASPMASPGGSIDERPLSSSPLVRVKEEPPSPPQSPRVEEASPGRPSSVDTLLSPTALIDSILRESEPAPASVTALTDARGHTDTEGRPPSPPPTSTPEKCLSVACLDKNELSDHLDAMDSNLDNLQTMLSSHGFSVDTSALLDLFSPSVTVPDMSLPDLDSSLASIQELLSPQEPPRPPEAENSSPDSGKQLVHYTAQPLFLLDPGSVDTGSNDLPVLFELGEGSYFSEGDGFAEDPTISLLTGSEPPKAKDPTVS
# Hypoxia-inducible factor 1-alpha (Homo sapiens), sequence (Q16665 whole entry, looked up): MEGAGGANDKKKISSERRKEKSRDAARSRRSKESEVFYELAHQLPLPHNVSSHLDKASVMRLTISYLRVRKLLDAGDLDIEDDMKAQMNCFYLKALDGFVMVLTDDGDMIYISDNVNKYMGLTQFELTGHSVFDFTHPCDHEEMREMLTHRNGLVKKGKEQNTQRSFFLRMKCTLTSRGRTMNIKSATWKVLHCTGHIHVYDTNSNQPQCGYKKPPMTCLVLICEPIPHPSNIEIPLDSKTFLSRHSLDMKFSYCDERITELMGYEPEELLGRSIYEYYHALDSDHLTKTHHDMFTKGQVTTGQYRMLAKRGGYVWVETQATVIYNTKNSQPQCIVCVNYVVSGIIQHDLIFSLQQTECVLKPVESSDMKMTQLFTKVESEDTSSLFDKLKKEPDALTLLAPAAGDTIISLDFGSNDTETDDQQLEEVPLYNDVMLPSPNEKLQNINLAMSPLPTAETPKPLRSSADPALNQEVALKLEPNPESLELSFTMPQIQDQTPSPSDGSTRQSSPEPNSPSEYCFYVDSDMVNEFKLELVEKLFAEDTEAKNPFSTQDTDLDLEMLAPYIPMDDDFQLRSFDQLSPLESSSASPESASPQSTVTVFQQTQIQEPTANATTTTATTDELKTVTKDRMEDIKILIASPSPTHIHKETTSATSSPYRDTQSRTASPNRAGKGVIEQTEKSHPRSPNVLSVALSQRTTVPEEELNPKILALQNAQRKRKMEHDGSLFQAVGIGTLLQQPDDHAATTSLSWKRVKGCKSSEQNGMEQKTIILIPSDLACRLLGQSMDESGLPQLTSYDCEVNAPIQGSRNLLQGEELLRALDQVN
smiles,measurement,setting,value
CCCCCC(=O)O,outcome,[1],inactive
same,outcome,[2],inactive
same,outcome,[3],inactive
same,outcome,[4],inactive
same,outcome,[5],inactive
same,outcome,[6],inactive
same,outcome,[7],inactive
Cc1cccc(Nc2cc(Cl)nc(SCC(=O)O)n2)c1C,outcome,[1],inactive
same,outcome,[8],inactive
same,outcome,[2],inactive
same,outcome,[3],inactive
same,outcome,[4],inactive
same,outcome,[9],inactive
same,outcome,[6],inactive
same,outcome,[7],inactive
O=[N+]([O-])C(CO)(CO)CO,outcome,[1],inactive
same,outcome,[2],inactive
same,outcome,[3],inactive
same,outcome,[4],inactive
same,outcome,[5],inactive
same,outcome,[6],inactive
same,outcome,[7],inactive
Cc1ccc2ncccc2c1,outcome,[1],inactive
same,outcome,[8],inactive
same,outcome,[2],inactive
same,outcome,[3],inactive
same,outcome,[4],inactive
same,outcome,[5],inactive
same,outcome,[6],inactive
same,outcome,[7],inactive
O=c1c(O)c(-c2ccc(O)c(O)c2)oc2cc(O)cc(O)c12,outcome,[1],inactive
same,outcome,[2],inactive
same,outcome,[3],inactive
same,outcome,[4],inactive
same,outcome,[9],inactive
same,outcome,[7],inactive
C=CCc1ccc(O)c(OC)c1,outcome,[1],inactive
same,outcome,[2],inactive
same,outcome,[3],inactive
same,outcome,[4],inactive
same,outcome,[5],inactive
same,outcome,[9],inactive
same,outcome,[6],inactive
same,outcome,[7],inactive
CCCCCCC(=O)OCC,outcome,[1],inactive
same,outcome,[2],inactive
same,outcome,[3],inactive
same,outcome,[4],inactive
same,outcome,[5],inactive
same,outcome,[6],inactive
same,outcome,[7],inactive
CCCCCCCCCCCCCCCCCC(=O)O,outcome,[1],inactive
same,outcome,[2],inactive
same,outcome,[3],inactive
same,outcome,[4],inactive
same,outcome,[5],inactive
same,outcome,[6],inactive
same,outcome,[7],inactive
COc1ccc(S(=O)(=O)N2C(=O)[C@@](c3ccccc3OC)(N3C[C@H](O)C[C@H]3C(=O)N(C)C)c3cc(Cl)ccc32)c(OC)c1,AC50,[1],125 µM (active)
same,AC50,[8],147 µM (active)
same,AC50,[2],49.9 µM (active)
same,AC50,[3],133 µM (active)
same,outcome,[4],inactive
same,AC50,[5],25.2 µM (active)
same,AC50,[6],149 µM (active)
same,AC50,[7],45.5 µM (active)
CC1=C(/C=C/C(C)=C/C=C/C(C)=C/CO)C(C)(C)CCC1,outcome,[1],inactive
same,outcome,[2],inactive
same,outcome,[3],inactive
same,outcome,[4],inactive
same,outcome,[5],inactive
same,AC50,[9],158 µM (active)
same,AC50,[6],197 µM (active)
same,AC50,[7],106 µM (active)
CC(C)c1ccc(C(=O)N=C(N)N)cc1S(C)(=O)=O,outcome,[1],inactive
same,outcome,[8],inactive
same,outcome,[2],inactive
same,outcome,[3],inactive
same,outcome,[4],inactive
same,outcome,[5],inactive
same,outcome,[6],inactive
same,outcome,[7],inactive
CCOc1ccc2c(c1)C(C)=CC(C)(C)N2,outcome,[1],inactive
same,outcome,[2],inactive
same,outcome,[3],inactive
same,outcome,[4],inactive
same,outcome,[9],inactive
same,AC50,[6],152 µM (active)
same,AC50,[7],148 µM (active)
C[C@]12C=CC(=O)C=C1CC[C@@H]1[C@@H]2C(=O)C[C@@]2(C)[C@H]1CC[C@]2(O)C(=O)CO,outcome,[1],inactive
same,outcome,[2],inactive
same,outcome,[3],inactive
same,outcome,[4],inactive
same,outcome,[5],inactive
same,outcome,[9],inactive
same,outcome,[6],inactive
same,outcome,[7],inactive
CCNc1cccc(C)c1,outcome,[1],inactive
same,outcome,[2],inactive
same,outcome,[3],inactive
same,outcome,[4],inactive
same,AC50,[5],60.8 µM (active)
same,outcome,[6],inactive
same,outcome,[7],inactive
Cc1cccc([N+](=O)[O-])c1C,outcome,[1],inactive
same,outcome,[2],inactive
same,outcome,[3],inactive
same,outcome,[4],inactive
same,outcome,[5],inactive
same,outcome,[6],inactive
same,outcome,[7],inactive
Cc1oc(-c2ccccc2)nc1CCOc1cccc2c1ccn2CCC(=O)O,outcome,[1],inactive
same,outcome,[8],inactive
same,outcome,[2],inactive
same,outcome,[3],inactive
same,outcome,[4],inactive
same,outcome,[5],inactive
same,outcome,[6],inactive
same,outcome,[7],inactive
CCCCCCCC=O,outcome,[1],inactive
same,outcome,[2],inactive
same,outcome,[3],inactive
same,outcome,[4],inactive
same,outcome,[5],inactive
same,outcome,[6],inactive
same,outcome,[7],inactive
CC(=O)Oc1ccccc1C(=O)O,outcome,[1],inactive
same,outcome,[8],inactive
same,outcome,[2],inactive
same,outcome,[3],inactive
same,outcome,[4],inactive
same,outcome,[9],inactive
same,outcome,[7],inactive
COCCOC[C@H](CC1(C(=O)NC2CCC(C(=O)O)CC2)CCCC1)C(=O)Oc1ccc2c(c1)CCC2 (stereo partly drawn),outcome,[1],inactive
same,outcome,[8],inactive
same,outcome,[2],inactive
same,outcome,[3],inactive
same,outcome,[4],inactive
same,outcome,[5],inactive
same,outcome,[6],inactive
same,outcome,[7],inactive
NCC1(Cc2noc(=O)[nH]2)CCCCC1,outcome,[1],inactive
same,outcome,[2],inactive
same,outcome,[3],inactive
same,outcome,[4],inactive
same,outcome,[5],inactive
same,outcome,[6],inactive
same,outcome,[7],inactive
OC[C@@H](O)[C@@H](O)[C@H](O)[C@H](O)CO,outcome,[1],inactive
same,outcome,[2],inactive
same,outcome,[3],inactive
same,outcome,[4],inactive
same,outcome,[5],inactive
same,outcome,[9],inactive
same,outcome,[6],inactive
same,outcome,[7],inactive
CC=Cc1ccc(O)c(OC)c1,outcome,[1],inactive
same,outcome,[2],inactive
same,outcome,[3],inactive
same,outcome,[4],inactive
same,outcome,[5],inactive
same,outcome,[9],inactive
same,outcome,[6],inactive
same,outcome,[7],inactive
COc1ccc2c(c1)c(CC(=O)O)c(C)n2C(=O)c1ccc(Cl)cc1,outcome,[1],inactive
same,outcome,[8],inactive
same,outcome,[2],inactive
same,outcome,[3],inactive
same,outcome,[4],inactive
same,outcome,[5],inactive
same,outcome,[6],inactive
same,outcome,[7],inactive
NCCO,outcome,[1],inactive
same,outcome,[8],inactive
same,outcome,[2],inactive
same,outcome,[3],inactive
same,outcome,[4],inactive
same,outcome,[5],inactive
same,outcome,[6],inactive
same,outcome,[7],inactive
Cc1ccc(C)c(C)c1,outcome,[1],inactive
same,outcome,[8],inactive
same,outcome,[2],inactive
same,outcome,[3],inactive
same,outcome,[4],inactive
same,outcome,[5],inactive
same,outcome,[6],inactive
same,outcome,[7],inactive

# Reference: PubChem BioAssay (EPA / NIEHS)
